According to PubChem BioAssay (NCI):
Compounds without any hit were thinned out: in the full panel of roughly 83,000, 20% have a hit.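 Each cell line was grown in a 96-well plate and treated with one concentration of compound for 48 hours. Values below 10 were considered active.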 Active and inactive are the calls of the source.

Tests used:
Assay in all cases: NCI-60 one-dose screen, 48 h (100 = growth as untreated, 0 = no growth, -100 = all killed)
Conditions in all cases: 10 µM unless noted
[1] = system: SR leukemia
[2] = system: OVCAR-8 ovarian
[3] = system: OVCAR-5 ovarian
[4] = system: OVCAR-4 ovarian
[5] = system: SK-OV-3 ovarian
[6] = system: IGROV1 ovarian
[7] = system: OVCAR-3 ovarian
[8] = system: HS 578T breast
[9] = system: NCI/ADR-RES ovarian
[10] = system: RPMI-8226 leukemia

Measured: growth

CCOC(=O)CSc1nnc(-c2cc3c([nH]c4ccccc43)c(-c3cccc(O)c3)n2)n1-c1ccc(C)cc1
inactive: [1] 13.7% | [2] 16.7% | [3] 96.4% | [4] 72.6% | [5] 105% | [6] 28.3% | [7] 31.1% | [8] 58.7% | [9] 89.9%

CCCC(=O)Oc1ccc(/C(=C(\C)c2ccc(OC)cc2)c2ccc(OCCN3CCCCC3)cc2)cc1
active: [1] -14.9%
inactive: [10] 56.9% | [3] 86.4% | [4] 75% | [5] 79.9% | [6] 89.9% | [7] 89.4% | [8] 84.3% | [9] 75.6%

O=C(NNC(=O)c1ccc([N+](=O)[O-])cc1)c1ccc([N+](=O)[O-])cc1
inactive: [1] 99.1% | [2] 112% | [3] 102% | [4] 93.8% | [5] 96.1% | [6] 112% | [7] 104% | [8] 104% | [9] 104%

O=C(Nc1cccc([N+](=O)[O-])c1)c1ccc2ccccc2c1O
inactive: [1] 92.2% | [3] 64.2% | [4] 44.5% | [5] 74.6% | [7] 36.9% | [8] 69.7% | [9] 53.1%
active: [10] -7.69%

Cc1cc2c(cc1C)N(C(=O)CCl)CCN2C(=O)CCl
inactive: [5] 53%
active: [1] -13.6% | [10] -41.9% | [3] -74.4% | [4] -72% | [6] -61.8% | [7] -95.8% | [9] -49.7%

Cc1cccc(NCS(=O)(=O)O)c1
inactive: [1] 107% | [2] 88.6% | [3] 107% | [4] 109% | [5] 97.4% | [6] 102% | [7] 116% | [8] 104% | [9] 105%

CC12CCC3C(CCC4CC(O)CCC43C)C1C/C(=C/O)C(=O)O2 (stereo unspecified)
inactive: [1] 96.1% | [2] 104% | [3] 111% | [4] 134% | [5] 105% | [6] 105% | [7] 103% | [8] 98.4% | [9] 108%

COc1ccccc1S(=O)(=O)Nc1ccc2c3c(cc(-c4cnn(C5CC5)c4)nc13)C(=O)N2C
inactive: [1] 51.3% | [10] 10% | [3] 72.6% | [4] 62.2% | [5] 55.8% | [6] 59.2% | [7] 69.8% | [8] 55.9% | [9] 59%

COc1ccc(-n2c(-c3ccc(NC(=O)CCCl)cc3)nnc2-c2cc(OC)c(OC)c(OC)c2)cc1
inactive: [10] 31% | [3] 79.7% | [4] 54.1% | [5] 45.2% | [6] 42.4% | [8] 56% | [9] 55.9%
active: [1] 6.09% | [7] 4.58%

CC(C(C(=O)N1CCCCC1)N1CCCCC1)N1CCCCC1 (stereo unspecified)
inactive: [1] 71.3% | [2] 105% | [3] 117% | [4] 116% | [5] 103% | [6] 160% | [7] 119% | [8] 103% | [9] 112%

CCOC(=O)c1noc2c1CCc1cn(Cc3cc(OC)cc(OC)c3)cc1-2
inactive: [1] 91.1% | [2] 107% | [3] 108% | [4] 113% | [5] 101% | [6] 110% | [7] 103% | [8] 99.7% | [9] 97.9%

Cc1[nH]n(C(=O)c2ccncc2)c(=O)c1N=Nc1ccc(S(=O)(=O)Nc2ccncn2)cc1
inactive: [1] 78.1% | [10] 60.1% | [3] 114% | [4] 103% | [5] 111% | [6] 101% | [7] 106% | [8] 96.7% | [9] 114%

CS(=O)(=O)OCC(COS(C)(=O)=O)C(c1ccccc1)c1ccccc1
inactive: [1] 74.7% | [2] 118% | [3] 110% | [4] 106% | [5] 101% | [6] 102% | [7] 127% | [8] 104%

Clc1ccc2c(NCCNc3nc(Cl)nc4ccccc34)ccnc2c1
inactive: [9] 38.5%
active: [1] -27.3% | [10] -50.7% | [3] -49.9% | [4] -72% | [5] -80.4% | [6] -85% | [7] -78% | [8] -41.9%

COc1cc(CN(c2ccc(Cl)cc2)C2OC(=O)c3ccccc32)cc(OC)c1OC (stereo unspecified)
inactive: [1] 32.1% | [10] 70.9% | [3] 63.5% | [4] 74.7% | [5] 62.7% | [6] 63.9% | [7] 48.8% | [8] 59.6% | [9] 55.9%

N#Cc1c(N)nc(Cl)c(C#N)c1C(=O)c1ccccc1
inactive: [3] 91.2% | [4] 96.7% | [5] 74.5% | [6] 32.1% | [7] 50.4% | [8] 71% | [9] 81.4%
active: [1] -17.6% | [10] -17.6%

CN1CCN(Cn2nc(-c3cc(Cl)cc(Cl)c3Cl)n(/N=C/c3ccc(Cl)cc3)c2=S)CC1
inactive: [1] 38.7% | [10] 96.3% | [3] 96.3% | [4] 94.5% | [5] 101% | [6] 108% | [8] 112% | [9] 96.6%

Nc1nc(-c2cc3c(cc2Cl)NC(=O)/C3=C/c2ccccc2)cs1
inactive: [1] 14.2% | [2] 46.6% | [3] 108% | [4] 69.6% | [5] 81.1% | [6] 35.4% | [7] 29.8% | [8] 58.7% | [9] 74.6%

CCc1c(C)c2cc3nc(NCc4ccccc4)oc3c(C)c2oc1=O
inactive: [1] 73.5% | [10] 71.6% | [3] 89.7% | [4] 33.9% | [5] 39.5% | [6] 76.2% | [7] 87% | [8] 67.1% | [9] 51.2%

Nn1c(SCC(=O)Nc2cc(Cl)c(Cl)cc2Cl)nnc1-c1cc(F)c(Cl)cc1Cl
inactive: [1] 99.5% | [10] 132% | [3] 108% | [4] 120% | [5] 105% | [6] 55.2% | [8] 103% | [9] 99.7%

C=CC(=O)Nc1cccc(Nc2nc(Nc3ccc(OCCOC(F)F)cc3)ncc2F)c1
active: [5] -25%
inactive: [1] 10.5% | [2] 46% | [3] 45.6% | [4] 40.6% | [6] 14% | [7] 48.4% | [8] 23.4% | [9] 44.6%

CCOC(=O)C1CN(Cc2ccccc2)C(=O)C1=O (stereo unspecified)
inactive: [1] 27% | [10] 95.6% | [3] 95.2% | [4] 91.9% | [5] 107% | [6] 109% | [7] 105% | [9] 109%

COc1cc(-c2nc3ccccc3s2)ccc1OCc1nc2n(n1)S(=O)(=O)c1ccccc1N2c1ccccc1
inactive: [1] 23.7% | [10] 88.9% | [3] 104% | [4] 102% | [5] 110% | [6] 56.1% | [8] 97% | [9] 107%

CCn1cc(/C=C2\Oc3cc(OCC#N)ccc3C2=O)c2cc(OC)ccc21
inactive: [1] 19.2% | [10] 15.1% | [3] 62.1% | [4] 85.6% | [5] 43.3% | [6] 43.3% | [8] 29.4% | [9] 11.2%
active: [7] -6.84%

CNCCCOc1c(Br)cc(CCNC(=O)/C(Cc2ccc(OC)c(Br)c2)=N/O)cc1Br
active: [1] -30.7% | [10] 8.44%
inactive: [3] 86.7% | [4] 27.9% | [5] 63.4% | [6] 49.5% | [7] 65.5% | [8] 37.6% | [9] 81.3%

COc1cc(C(=O)C[n+]2ccccc2)ccc1OC(C)=O
inactive: [1] 109% | [2] 102% | [3] 105% | [4] 96.8% | [5] 97.5% | [6] 107% | [7] 106% | [8] 95.1% | [9] 111%

c1ccc([Se]CCCN2CCN(CCC[Se]c3ccccc3)CC2)cc1
inactive: [1] 126% | [2] 119% | [3] 121% | [4] 101% | [5] 113% | [6] 103% | [7] 116% | [8] 110% | [9] 101%

COc1ccc(/C=N/C2=NNC(C)(c3ccccc3O)N2C(Cc2c[nH]c3ccccc23)C(=O)O)cc1 (stereo unspecified)
inactive: [2] 17.1% | [3] 69.4% | [4] 33.3% | [5] 46.8% | [6] 16.7% | [7] 30% | [8] 51.7% | [9] 34.9%
active: [1] 6.53%

O=C(NCCNc1nccc(-c2c(-c3cccc(O)c3)nc3sccn23)n1)c1cccc(C(F)(F)F)c1
inactive: [1] 97% | [10] 44.2% | [3] 113% | [4] 117% | [5] 84.2% | [6] 62.1% | [7] 89.8% | [9] 98.3%

Nn1c(CN2CCN(c3cc4c(cc3F)c(=O)c(C(=O)O)cn4C3CC3)CC2)n[nH]c1=S
inactive: [1] 99.1% | [2] 106% | [3] 108% | [4] 102% | [5] 107% | [6] 97.3% | [7] 103% | [8] 108% | [9] 106%

C=C1C(=O)O[C@H]2[C@H]1CC/C(COC(=O)c1ccc(C#N)cc1)=C\CC[C@@]1(C)O[C@@H]21
inactive: [3] 34.5% | [4] 35.9% | [5] 106% | [8] 70% | [9] 54.5%
active: [1] -10% | [2] 1.03% | [6] 7.59% | [7] -10.7%
